Results as given in PubChem BioAssay AID1851 (National Center for Advancing Translational Sciences (NCATS), 2009).
The campaign covered roughly 16,000 compounds. About 5,100 (32%) were called active. About 25% were inconclusive and are not listed. This is one part of the list. Unmarked numbers belong to inactive results. Calls come from the whole dose curve; as a rule, active = well fitted curve in the direction sought with a large enough effect; inconclusive = small, poorly fitted or top-dose-only effect, or effect the other way; inactive = no such curve, though single readings can be large or run the other way.

molecular target: Cytochrome P450 3A4 (Homo sapiens) (UniProt P08684); experiment: Cytochrome panel assay with activity outcomes; settings: recombinant CYP, pro-luciferin dealkylation, luminescence, p450-cyp3a4; series mostly up to 57.1 µM; activity, negative = inhibition: at the top concentration
Sequence (P08684 whole entry, looked up): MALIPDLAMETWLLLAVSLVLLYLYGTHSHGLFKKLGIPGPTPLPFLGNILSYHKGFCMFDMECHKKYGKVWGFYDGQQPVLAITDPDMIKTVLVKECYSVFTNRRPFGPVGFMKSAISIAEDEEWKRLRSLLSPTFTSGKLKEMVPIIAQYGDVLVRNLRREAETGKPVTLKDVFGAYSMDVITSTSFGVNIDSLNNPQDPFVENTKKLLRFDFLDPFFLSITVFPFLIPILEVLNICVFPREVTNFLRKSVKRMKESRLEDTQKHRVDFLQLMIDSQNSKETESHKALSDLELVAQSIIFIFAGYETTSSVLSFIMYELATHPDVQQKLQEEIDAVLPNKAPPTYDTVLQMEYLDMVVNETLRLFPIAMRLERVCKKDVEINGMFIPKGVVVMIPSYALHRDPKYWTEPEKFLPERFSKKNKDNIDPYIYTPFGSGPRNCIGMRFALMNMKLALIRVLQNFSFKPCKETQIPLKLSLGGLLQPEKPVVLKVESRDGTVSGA
% is set by controls: 0 for no effect and ±100 for the full control effect.

Structure (SMILES)	activity, negative = inhibition	AC50
CCOC(=O)c1cn(-c2nc(-c3ccc(Cl)cc3)cs2)c2c(F)c(N3CC(C)OC(C)C3)c(F)cc2c1=O (centres undefined)	-1.76%	
O=C(CSC1CC(=O)N(CC(c2ccccc2)c2ccccc2)C1=O)Nc1ccc(Cl)cc1 (centres undefined)		8.91 µM (active)
CCn1c(SCC(=O)NC2CCCCC2)nc2c(c1=O)SC(C)C2 (centres undefined)		15.8 µM (active)
Cc1cccc(NC(=O)C2(c3ccc([N+](=O)[O-])cc3)CCCC2)c1	-2.71% [at 2.29 µM]	
CCOc1ccccc1NC(=O)C(=O)NCC1CCCN1CC (centres undefined)	-6.39%	
CCOC(=O)CCN1C(=O)[C@H]2[C@H]3[C@H](O)[C@H](O)C/C(=N/OC/C=C(\C)CCC=C(C)C)[C@@H]3CC[C@@H]2C1=O	-25.9% [at 11.4 µM]	
CC(C)c1ccc(-c2nnn(CCC(=O)O)n2)cc1	-9.35%	
CCOC(=O)N/N=C1/C[C@@H](O)[C@@H](O)[C@@H]2[C@@H]3C(=O)N(CC)C(=O)[C@H]3CC[C@H]12	-6.5% [at 11.4 µM]	
O=C1Oc2ccccc2C2(O)C3CCCCCC3C12 (centres undefined)	-27.4% [at 11.4 µM]	
C[C@@H]1C[C@H](C)CN(S(=O)(=O)c2cc(Cl)c(Oc3ccc([N+](=O)[O-])cc3Cl)c(Cl)c2)C1	-9.23% [at 11.4 µM]	
CC(=O)/C(=N\N=C(N)N)c1ccccc1	-6.08% [at 11.4 µM]	
CC1=C(C(=O)Nc2cccnc2)C(c2cccnc2)n2nc(-c3cccs3)nc2N1 (centres undefined)		14.1 µM (active)
c1ccc(NCCSc2nc3ccccc3s2)cc1	-25.9% [at 11.4 µM]	
Cc1ccc[n+](CC(=O)c2cc3ccccc3oc2=O)c1	-4.17% [at 2.29 µM]	
CCN(CC)N=Nc1[nH]nc2nc(C)cc(C)c12	-15.1% [at 11.4 µM]	
CCOC(=O)c1ccc(CNC(=O)C2CCCCC2C(=O)OCC(F)(F)F)o1 (centres undefined)	-12.7%	
COCCn1c(C)cc(C2=NNC(=Nc3ccc(F)cc3)SC2)c1C	15.3% [at 11.4 µM]	
Cc1cc(C)c2c(N)c3ccccc3nc2n1	-24.9%	
CC1CCCC(C)N1CC(O)COCC1COc2ccccc2O1 (centres undefined)	7.88%	
CCOC(=O)c1c(NC(C)=O)sc2c(OC)cccc12		2 µM (active)
Cc1ccc(N=C/C(C(=O)C(F)(F)F)=C(\O)c2cccs2)cc1		12.6 µM (active)
Nc1ccc(S(=O)(=O)Nc2nccs2)cc1	-15.7% [at 25.6 µM]	
CCCN(CCC)CCCNC(=O)c1ccc2c(c1)N(CC)C(=O)c1ccccc1S2=O (centres undefined)	-23.9%	
Nc1ccn([C@H]2O[C@@H](COP(=O)(O)O)[C@@H](O)[C@H]2O)c(=O)n1	-4.22% [at 11.4 µM]	
COC(=O)C1=C(NC(=O)c2ccc(C)c(C)c2)CCS1		28.2 µM (active)
O=C1Cc2c([nH]c3ccc(Br)cc23)-c2ccccc2N1		12.6 µM (active)
Cc1ccccc1Cn1nc(C)c(NC(=O)c2sc3ccccc3c2Cl)c1C		11.2 µM (active)
Cc1cc(C(=O)N[C@H](c2ccccc2)[C@@]2(C)C[C@@H]2[C@@H](C)C(=O)Nc2ccc3ccccc3c2)n(C)n1		0.794 µM (active)
O=[N+]([O-])c1ccc(/C=N/n2c(COc3ccccc3)n[nH]c2=S)cc1		15.8 µM (active)
